Screens from PubChem BioAssay.
D1 antagonist: antagonists of human D1 dopamine receptor; P21728; HEK293 TREx D1 cells, calcium flux, dopamine EC80; hits give low values; actives 3.2% (n = 360,000); AID 504652; activity change, negative = inhibition, % at 10 µM; in the data active means activity change below about -30%; further: on the % scale 0 is the no-effect control and ±100 the full control effect
Target sequence (P21728 whole entry, looked up): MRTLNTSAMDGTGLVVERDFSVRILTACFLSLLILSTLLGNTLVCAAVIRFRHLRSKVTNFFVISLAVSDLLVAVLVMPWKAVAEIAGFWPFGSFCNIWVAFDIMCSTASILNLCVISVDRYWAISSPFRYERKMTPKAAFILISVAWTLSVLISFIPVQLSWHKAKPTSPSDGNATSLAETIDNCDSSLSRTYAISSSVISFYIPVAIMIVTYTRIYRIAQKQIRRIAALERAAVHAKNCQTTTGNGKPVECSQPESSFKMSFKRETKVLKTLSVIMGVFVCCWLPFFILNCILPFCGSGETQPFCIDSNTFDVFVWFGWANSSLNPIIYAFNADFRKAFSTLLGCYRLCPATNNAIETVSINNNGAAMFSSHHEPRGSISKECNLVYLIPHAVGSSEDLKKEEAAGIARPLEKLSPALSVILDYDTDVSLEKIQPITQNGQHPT
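Allosteric or orthosteric antagonism assessed as attenuation of the calcium response to EC80 dopamine, added 180 s after compound, in induced HEK293 Trex D1 cells loaded with no-wash calcium dye.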
TRHR PAM: allosterically enhances the human TRH receptor | P34981 | TRHR cells, fluo-8 calcium fluorescence, EC20 TRH enhancement | enhancement, % at 2 µM | actives 0.66% (n = 360,000); in the data active means enhancement above about 30%; further: 0% is about no effect
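Enhancer read-out: after compound pinning and an initial kinetic agonist-mode read, an EC20 of TRH (10 nM final) was injected and fluo-8 calcium signal (Ex 480/Em 530) followed at 1 s/cycle for 100 cycles in TRHR-expressing cells.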
D1 potentiator: enhances dopamine response at the human D1 receptor; P21728; HEK293 TREx D1 cells, calcium flux, dopamine EC20 potentiation; potentiation, % at 10 µM; actives 0.036% (n = 360,000); in the data active means potentiation above about 30%; further: 0% is about no effect
D1 agonist: human D1 receptor agonism | P21728 | HEK293 T-REx D1 cells, calcium flux, agonist mode | activation, % at 2 µM | actives 1% (n = 360,000) | AID 504660; further: 0% is about no effect
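Tetracycline-induced HEK293 TREx D1 cells, force-coupled to calcium signalling, were dye-loaded with a no-wash calcium kit. Compound was pin-added after a 10 s baseline. Fluorescence was read kinetically at 1 cycle/s for 180 s, with calcium rises flagged as agonism.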
TRHR agonist: TRH receptor (human) agonism. P34981. TRHR cells, calcium flux fluo-8, FDSS agonist mode. activation, % at 2 µM. actives 0.18% (n = 360,000). AID 493084; further: 0% is about no effect
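In this calcium-flux screen, cells bearing human TRHR are dye-loaded with fluo-8, baselined for 10 cycles, then exposed to library compounds; positive kinetic calcium responses during the agonist phase mark hits, with TRH as control.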
Numbers without * were called inactive; . = no result given; ! = a repeat was not active. An excerpt weighted towards active compounds, which were near 4.7% of everything screened. Unless noted, no stated cut-off is given here; in the data, active means activation above about 30%; inactive means the rest.

SMILES	D1 antagonist	TRHR PAM	D1 potentiator	D1 agonist	TRHR agonist
COC(=O)c1c(-c2ccccc2)csc1NC1=NS(=O)(=O)c2ccccc21	-3.9	32.4*	6.0	10.8	-0.4
CC(C)Cc1ccc(C(=O)Nc2ccc(Cc3ccncc3)cc2)o1	-0.3	38.1*	-2.9	1.2	-0.2
Cc1cc(NCc2ccccc2)nc(N2CCOCC2)n1	-91.4*	-1.0	-7.3	1.8	0.0
CCOCCCn1c(SCC(=O)Nc2ccccc2OC)nc2ccccc2c1=O	-14.0	-2.1	-4.3	3.5	-0.6
Cc1sc2ncnc(N3CCC(C(=O)Nc4ccc(Br)cc4Br)CC3)c2c1C	13.8	-3.2	0.7	1.0	0.1
CCOP(=O)(OCC)c1nc(-c2ccc(Cl)cc2Cl)oc1N1CCCCC1	0.9	4.7	-0.1	7.4	0.9
CC(=O)Nc1cccc(C(=O)OCC(=O)c2ccc(S(=O)(=O)N3CCCCC3)cc2)c1	-36.8*	-8.2	-3.6	8.3	0.0
COc1cccc(CNC(=O)CCc2nnc3n(C)c(=O)c4sccc4n23)c1	2.4	2.5	-0.4	0.7	-0.4
COc1ccc(-n2nc(C(=O)NCCc3ccc(Cl)cc3)c3c4ccccc4n(C)c3c2=O)cc1	-5.8	2.2	4.0	1.5	0.3
O=C(COC(=O)C1CCC1)Nc1ccc(Oc2ccccc2)cc1	-14.0	-4.3	-1.6	4.3	-0.4
CC1CC(Nc2ccccc2)c2ccccc2N1C(=O)c1ccncc1 (configuration not stated)	0.8	31.3*	0.8	0.6	-0.3
O=C(NC1CCN(Cc2ccccc2)CC1)c1cccc(OC(F)F)c1	-32.5*	26.6	-11.3	7.6	-0.2
CCC(=O)c1ccc(OCC(=O)OCC(=O)NCCCc2ccccc2)cc1	-4.1	0.3	-1.7	1.4	-1.4
CCC(C)(C)n1nnnc1C(C(C)C)N(Cc1cccnc1)Cc1ccco1 (configuration not stated)	-44.4*	20.9	2.5	-0.7	-0.4
CN1CCN(S(=O)(=O)c2ccc(N(C)Cc3ccc(OC(F)F)cc3)c([N+](=O)[O-])c2)CC1	-39.2*	-5.1	-5.8	11.5	0.9
O=C(NN1C(=O)C2C3C=CC(C4CC34)C2C1=O)c1ccc(Cl)c(Cl)c1 (configuration not stated)	-13.5	30.0*	-0.1	1.4	1.0
Cc1nnc(SC(C)C(=O)N(C)C2CCCCC2)n1N (configuration not stated)	17.0	-2.6	.	3.4	0.1
CCCOc1ccccc1N/C(=N/c1nc(C)cc(C)n1)NC(=O)COc1ccc(OC)cc1	4.2	6.4	-8.0	1.8	0.6
Cc1ccc(C(=O)NCCC2=CCCCC2)cc1S(=O)(=O)N1CCCCC1	-7.9	4.0	-1.8	14.7	-0.1
COc1ccc(N2CCN(c3oc(/C=C/c4cc(OC)c(OC)c(OC)c4)nc3C#N)CC2)cc1	7.4	7.9	2.0	-0.5	0.1
O=C(CN1C(=O)NC(Cc2ccccc2)C1=O)Nc1ccc(F)cc1 (configuration not stated)	-86.3*	4.2	-8.8	1.7	-0.2
CCn1c(=O)c2sccc2n2c(CCCC(=O)N3CCN(c4cccc(Cl)c4)CC3)nnc12	5.3	4.6	-3.5	-1.1	-0.5
COc1ccc(C)cc1NC(=O)NNC(=O)C1CCC(C(C)(C)C)CC1 (configuration not stated)	.	3.9	1.3	-2.6	-1.2
COc1ccccc1NC(=O)CSc1ncc2c(n1)-c1cc(Cl)ccc1N(Cc1ccccc1)S2(=O)=O	-33.4*	-4.9	-7.0	7.0	1.9
Cc1cccc(CCN2C(Nc3ccccc3)=NC[C@@H]2CC(C)C)c1	-18.6	-24.5	10.8	214.9*	40.7*
SMILES	D1 antagonist	TRHR PAM	D1 potentiator	D1 agonist	TRHR agonist
O=C(NCc1cccs1)c1ccc2c(c1)sc1nc(-c3ccccc3)cn12	-8.8	1.8	-0.1	0.8	0.8
Cc1ccccc1CC1(CO)CCCN(Cc2c(C)nn(C)c2Cl)C1 (configuration not stated)	-32.8*	-2.5	-5.0	16.6	-0.5
Cc1ccc(NC(=O)Cn2c(=O)n(Cc3ccccc3)c(=O)c3c2c2cc(C)ccc2n3C)cc1	8.6	14.7	-2.9	1.5	0.4
COCC(=O)Nc1ccc(N2CCCC2)c(S(=O)(=O)Nc2ccccc2OC)c1	-31.2*	-5.7	9.3	-0.6	-0.1
CCOC(=O)c1cn(-c2ccc([N+](=O)[O-])cc2)c2cc(Cl)c([N+](=O)[O-])cc2c1=O	-42.2*	0.2	-4.3	2.0	0.4
O=C(COc1ccccc1F)Nc1nnc(SCc2cc(=O)c3ccccc3[nH]2)s1	-7.3	-1.7	-1.9	0.1	0.3
CCOC(=O)c1cccc(NS(=O)(=O)c2ccc(-c3cnc(C4CC4)o3)cc2)c1	-11.6	1.1	0.3	1.5	-0.8
Cc1nnc(NC(=O)NC(C)N2C(=O)C3C4C=CC(C4)C3C2=O)s1 (configuration not stated)	-5.1	-3.4	-5.5	1.5	0.1
CCOc1ccc(CNC(=O)c2ccc(NC(=O)N3CCSc4ncccc43)cc2)cc1	-4.3	-1.7	0.5	4.0	0.1
Cc1ccc(NC(=O)C(c2ccccc2)C2CCCC2)cc1 (configuration not stated)	-34.4*	-6.4	-10.3	6.6	2.4
O=C(Nc1cc(C(F)(F)F)ccc1Cl)[C@H](O)CCc1ccccc1	-7.8	-4.2	-5.0	16.7	1.2
O=C(COc1ccc(N2C(=O)c3ccccc3C2=O)cc1)c1ccccc1	-32.1*	-3.9	-8.1	1.1	0.5
CCc1nnc(NS(=O)(=O)c2ccc(NC(=S)NC(=O)c3ccc(Br)cc3)cc2)s1	-11.9	34.9*	-4.8	1.9	-0.3
Cc1cc2nc3s/c(=C/c4ccc(-c5ccccc5C(=O)O)o4)c(=O)n3c2cc1C	-37.8*	-1.1	-1.6	142.0*	76.7*
CCOC(=O)C1CCC(CN(Cc2c(Cl)cccc2Cl)S(=O)(=O)c2ccc(F)c(C)c2)CC1 (configuration not stated)	-5.2	1.7	-3.5	3.4	1.1
COc1ccc([C@@H]2CC=C(C(=O)O)[C@H](c3cccc(Cl)c3)N2S(=O)(=O)c2ccccc2C)cc1	7.8	-12.5	-10.6	1.8	-0.1
CCOC(=O)N1CCC2(CC1)C(C#N)=C(N)Oc1n[nH]c(CSc3ccc(C)cc3)c12	-39.3*	-1.2	-1.6	2.3	1.1
O=C(OCC(=O)N1CCCc2ccccc21)c1cnc(Cl)c(Cl)c1	4.3	17.9	0.1	41.2*	0.2
CC1=C(C(=O)Nc2ccc(C)cc2C)C(c2ccc(C(=O)O)cc2)n2nc(SCc3ccccc3)nc2N1 (configuration not stated)	-59.5*	10.8	-0.2	-2.7	-0.4
Fc1cc2[nH]c(=S)[nH]c2cc1Cl	-40.8*	-6.5	-3.7	2.1	-0.8
C=CCN(C(=O)Cn1nc(C)n2c(cc3cc(C)ccc32)c1=O)c1ccccc1	-8.2	-1.2	-0.2	1.9	-0.5
Cc1ccc(NC(=O)c2ccc(S(=O)(=O)N3CCC(C)CC3)cc2)cc1	-39.2*	3.6	-5.3	0.4	-0.1
Cc1ccccc1Cn1c(NC2CCCC2)nc2c1c(=O)[nH]c(=O)n2C	-18.0	0.2	3.5	0.4	0.7
CCCSc1ncc(Cl)c(C(=O)Nc2c(C(=O)c3ccc(C)cc3)oc3ccccc23)n1	3.9	1.3	0.2	0.3	0.4
